Screening data from PubChem BioAssay.
ABHD5 PLIN5 PPI – ABHD5-PLIN5 protein interaction inhibition | Split G. princeps luciferase complementation, luminescence, 4 h | AID 602281 | actives 0.78% (n = 360,000) | inhibition, % at 4 µM;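 active = inhibition above the mean inhibition across every tested compound plus 3 SD, cut at about 22% in these data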
TRPM1 prom inh – inhibitors of MITF-driven TRPM1 promoter in melanoma cells; SK-MEL-5 TRPM1 promoter luciferase, 24 h; inhibition, % at 12.5 µM; actives 0.83% (n = 330,000); AID 488899;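 active = mean inhibition across replicates of 60% or more, whatever share of single replicates reaches that level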
KKLEB cytotox – CF airway cell cytotoxicity counter-screen; activity change (cytotoxicity), % at 5 µM; AID 602141; actives 0.36% (n = 360,000); KKLEB CF airway cells viability, ATPlite luminescence, overnight; active compounds read low; cells stimulated with P. aeruginosa culture filtrate;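 active = corrected activity change at or below -50% at 5 µM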
Peg3 prom inh – inhibitors of Peg3 promoter; actives 1.7% (n = 360,000); inhibition, % at 20 µM; HeLa PEG-Prom luciferase reporter, luminescence, overnight;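 active = inhibition of at least 50% at 20 µM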
HIF-2a inh – inhibitors of HIF-2a. 786-0 RCC cells HIF-2a reporter, luciferase luminescence, overnight. inhibition, % at 18.8 µM. actives 0.72% (n = 360,000). AID 624352;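 active = inhibition of the luminescence signal of 40% or more relative to plate controls, in a single-dose primary screen at 18.75 µM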
CF NFkB block – inhibitors of cystic fibrosis induced NF-kB; KKLEB NF-kB-GFP reporter, PAF-induced, GFP fluorescence overnight; inhibition, % at 5 µM; actives 0.86% (n = 360,000);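 active = at least 50% inhibition at 5 µM, scaled per plate between neutral and stimulator controls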;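 also: PAF is a Pseudomonas aeruginosa culture filtrate used as stimulus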
ABHD5-PLIN5 conf – confirmation of human ABHD5-PLIN5 interaction inhibitors. shares compounds with ABHD5 PLIN5 PPI. biochemical ABHD5-PLIN5 interaction, luminescence. inhibition, % at 4 µM. actives 67% (n = 2,200). AID 651612; in the data active = inhibition above about 23%
HNF4 counter – active in HNF4 split-luciferase counter-screen for ABHD5-PLIN5 inhibitors; shares compounds with ABHD5 PLIN5 PPI; HNF4 dimerization, luminescence, biochemical; inhibition, % at 4 µM; actives 77% (n = 2,200); AID 651674;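 active = mean inhibition across replicate wells exceeding the computed hit threshold, cut at about 13% in these data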;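 also: light from luciferase halves that rejoin when HNF4 fusion proteins dimerize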
Mdm2-MdmX confirm – Mdm2/MdmX (human) interaction inhibition, confirmed; AID 504601; SaOS-2 split-luciferase Mdm2/MdmX complementation, luminescence; actives 99% (n = 740); inhibition, % at 8 µM; shares compounds with HIF-2a inh;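 active = mean inhibition of the luminescence signal across two replicates at or above 26 percent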
HIF-2a inh conf – HIF-2a inhibition, single concentration confirmation | AID 651580 | 786-0 RCC cells, HIF-2a luciferase reporter luminescence, overnight | shares compounds with HIF-2a inh | inhibition, % at 18.8 µM | actives 56% (n = 1,800);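 active = mean inhibition across four replicates of at least 40 percent at the single tested concentration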
HIF-1a counter – inhibits HIF-1a reporter, a counter-screen for HIF-2a inhibitors; shares compounds with HIF-2a inh; MiaPaCa-2 HIF-1a luciferase reporter, desferoxamine, overnight; inhibition, % at 18.8 µM; actives 72% (n = 1,800);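 active = mean inhibition of the reporter signal across four replicates at the single tested dose of 50% or more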
Hits are given with their value; - = inactive; . = no result given. This is a sample that favours compounds with a hit; in the whole collection about 3% have one here.

SMILES | ABHD5 PLIN5 PPI | TRPM1 prom inh | KKLEB cytotox | Peg3 prom inh | HIF-2a inh | CF NFkB block | HIF-2a inh conf | HIF-1a counter | others
CCOC(=O)C(c1nc2ccccc2[nH]1)n1c(-c2ccccn2)nc2ccccc21 (stereo not given) | - | . | - | - | - | - | . | .
COc1cccc(F)c1C(C[N+](=O)[O-])c1c(N)n(C)c(=O)n(C)c1=O (stereo not given) | 31 | 67 | - | 104 | 88 | - | 79 | 106 | ABHD5-PLIN5 conf=30;HNF4 counter=68
Cc1ncc(C)c2c([N+](=O)[O-])cccc12 | - | . | - | - | - | - | . | .
CC(=O)Nc1cccc(-c2ccnc3c2CC(C)(C(=O)Nc2ccc(Cl)cc2)O3)c1 (stereo not given) | - | . | - | - | - | - | . | .
Cc1ccc(NC(CC(=O)c2ccccc2)C(=O)O)cc1Cl (stereo not given) | 28.9 | - | - | - | - | - | . | . | ABHD5-PLIN5 conf=-;HNF4 counter=40.0
NC1=NC[C@H](CC2CCCCC2)N1CCc1cc(C(F)(F)F)cc(C(F)(F)F)c1 | - | - | - | 101 | 98 | - | - | 106 | Mdm2-MdmX confirm=100
CCN(CC)CCCN=C1N[C@@H](c2cccc(F)c2)C(C(=O)OC)=C(C)N1Cc1ccccc1 | - | 94.5 | - | 96.9 | - | - | . | . | Mdm2-MdmX confirm=102.2
O=C(Nc1ccon1)c1sc2cc(Cl)ccc2c1Cl | - | - | - | - | - | - | . | .
FC(F)(F)c1nnc(-c2ccccc2)nc1Sc1ccccc1 | - | - | - | 72 | 78 | - | - | 67
CCOC(=O)C(=Cc1ccc(-n2ccnc2)cc1)C(=O)OCC | 63 | . | - | 107 | 93 | 71 | . | . | ABHD5-PLIN5 conf=88;HNF4 counter=96
COc1cc2c(cc1OC)C(c1ccccc1)N(C(=O)CCl)CC2 (stereo not given) | - | 92.9 | - | 102.0 | 92.6 | - | 99.2 | 106.2
CC(C)C(=O)Nc1cc2c3c(c1)CCC(=O)N3CCC2 | - | - | - | - | - | - | . | .
CCOc1ccc(NC(=S)Nc2ccc3nsnc3c2)cc1 | - | - | - | - | - | - | . | .
CC(=O)c1cccc(-c2ccnc3c2CC(C(=O)NCc2ccco2)O3)c1 (stereo not given) | - | . | - | - | - | - | . | .
COC(=O)c1ccc2nc(-c3ccco3)c(Cc3ccc(OC)cc3C)n2c1 | 46.7 | . | - | - | - | - | . | . | ABHD5-PLIN5 conf=72.2;HNF4 counter=83.2
O=C1C=CC(=O)N1CCNc1ncc(C(F)(F)F)cc1Cl | 45 | - | - | 108 | - | 60 | . | . | ABHD5-PLIN5 conf=61;HNF4 counter=107;Mdm2-MdmX confirm=103
COc1ccccc1N1CCN(C(=O)CSc2ccccc2)CC1 | - | - | - | - | - | - | . | .
COc1ccc(OC)c(CCNC(=O)Cn2nc(C)c3c(C)n(-c4ccccc4)nc3c2=O)c1 | - | - | - | - | - | - | . | .
CCN1CCN(c2ccc(S(=O)(=O)N3CCCCC3)cc2NC(=O)/C=C/c2ccc(OC)c(OC)c2)CC1 | - | - | - | - | - | - | . | .
CC(N)c1csc(NC(=O)c2cc(C(C)(C)C)nn2Cc2ccccc2)n1 (stereo not given) | - | . | - | - | - | - | . | .
Cc1cc(C(C)(C)CC(C)(C)C)ccc1OCCOCC[N+](C)(C)Cc1ccccc1 | - | 96.4 | - | 102.2 | - | 62.6 | . | . | Mdm2-MdmX confirm=103.2
N#Cc1ccccc1Cn1cc(/C=C/[N+](=O)[O-])c2ccccc21 | 69 | 91 | - | 106 | 96 | - | 97 | 105 | ABHD5-PLIN5 conf=100;HNF4 counter=96
Cc1ccc(NCCCn2cnc(C(=O)Nc3ccc(C)c(C)c3)n2)cc1C | - | - | - | - | - | - | . | .
O=C(/C=C/c1ccccc1)/C=C/c1ccccc1 | 74 | 79 | - | 110 | 94 | - | - | 103 | ABHD5-PLIN5 conf=99;HNF4 counter=92
CN(C)C/C=C/C(O)(c1ccccc1)c1ccccc1 | - | - | - | - | - | - | . | .
SMILES | ABHD5 PLIN5 PPI | TRPM1 prom inh | KKLEB cytotox | Peg3 prom inh | HIF-2a inh | CF NFkB block | HIF-2a inh conf | HIF-1a counter | others
CC(C)NC(=O)/C(C#N)=C/c1cccc(NC(=O)c2ccccc2Cl)c1 | 28 | - | - | - | 48 | - | - | - | ABHD5-PLIN5 conf=65;HNF4 counter=57
Clc1ccc(-n2ncc3c(N4CCCCCC4)ncnc32)cc1 | - | 71.0 | -52.2 | - | 65.9 | - | 83.6 | 101.7
CCOC(=O)c1ccc(-c2ccc(N3C(c4cccc(OC)c4)=Cc4ccc(F)cc4C3CC(C)=O)cc2)cc1F (stereo not given) | - | . | . | . | 65.0 | . | - | -
O=C(Nc1ccc(-c2ccccc2)cc1)c1ccc2c(c1)S(=O)(=O)c1ccccc1C2=O | - | - | - | - | - | - | . | .
CC(C)=CCC/C(C)=C/CNC(=O)C[C@H]1C[C@H](C(=O)N2CCOCC2)[C@@]2(CCC3CCCC3)c3[nH]c4cc(CCC(=O)N(C)C)ccc4c3CCN2C1=O | - | - | - | - | 79.6 | - | - | 105.7
Cc1ccc(-c2cc(C(=O)Nc3nccs3)c3ccccc3n2)o1 | - | - | - | - | - | - | . | .
COc1ccc(N2CC(C(=O)Nc3nnc(SCC(=O)N4CCOCC4)s3)CC2=O)cc1 (stereo not given) | - | - | - | - | - | - | . | .
CCOC(=O)CCS(=O)(=O)c1nc(-c2ccccc2)cc(C(F)(F)F)n1 | 58.4 | 85.1 | -77.4 | 113.5 | 94.5 | 85.6 | . | . | Mdm2-MdmX confirm=103.0
O=C(Nc1ccc(Cl)cc1)Nc1nnc(SCc2ccc(Cl)cc2)s1 | - | - | - | - | - | - | . | .
C/C(=N\Nc1ccc([N+](=O)[O-])cc1)c1ccc(C#N)cc1 | - | - | - | - | - | - | . | .
COc1cc(CNC(=O)Nc2nc(C(N)c3ccccc3)cs2)cc(OC)c1OC (stereo not given) | - | . | - | - | - | - | . | .
COc1ccc(C2c3ccc(O)cc3Oc3ncn4nc(-c5cccnc5)nc4c32)cc1OC (stereo not given) | - | - | - | - | 52 | - | - | 57
O=C1C=CC(=O)N1c1ccccc1N1C(=O)C=CC1=O | 30 | 94 | - | 97 | 77 | 61 | 56 | - | ABHD5-PLIN5 conf=64;HNF4 counter=109
O=C(O)c1ccc(N/N=C/c2c[nH]c3ccccc23)cc1 | - | - | - | 67 | 51 | - | 78 | 60
O=C(N/N=C/c1ccc[nH]1)c1ccc(COc2cccc3cccnc23)cc1 | - | - | -54 | 89 | - | - | . | . | Mdm2-MdmX confirm=97
CC(=O)N1c2ccccc2Sc2ccc3ccccc3c21 | - | . | - | - | - | - | . | .
NC(=O)C(CCc1nc2ccccc2[nH]1)NS(=O)(=O)c1ccccc1 (stereo not given) | - | . | - | - | - | - | . | .
O=C1CSC(=S)N1c1cccnc1 | - | - | - | - | - | - | . | .
